Measurements taken from PubChem BioAssay (EPA / NIEHS).
Several values for one entry are separate records, joined by “and”; a condition that tells them apart may be missing. Identical values can stand only once. A structure can be active in one record and inactive in another. Activity calls are given as the source filed them. The calls were made as follows: active = hit-call score of the fitted dose curve at least 0.9, where 1 is the maximum; inactive = score below 0.9.

Tests used:
[1] = ATG_DR4_LXR_CIS: Attagene CIS-FACTORIAL HepG2 Assay for human Liver X Receptor (LXR), DR4 submotif (AID 2282929); settings: HepG2 Attagene DR4 cis-reporter, mRNA transcription; AC50: actives raise or lower the signal unless noted; outcome: actives raise or lower the signal unless noted
Method in brief: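 Measures endogenous transcription factor activity via a DR4-driven reporter transcript in human HepG2 cells. Compounds incubated 24 h; mRNA quantified by RT-PCR and capillary electrophoresis, analysed as gain or loss of signal versus DMSO.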

[2] = biological target: Aryl hydrocarbon receptor (Homo sapiens) (UniProt P35869); experiment: ATG_Ahr_CIS: Attagene CIS-FACTORIAL HepG2 Assay for human Aryl Hydrocarbon Receptor (Ahr) (AID 2282930); settings: HepG2 AhR cis-factorial reporter transcription; actives raise or lower the signal
Sequence of Aryl hydrocarbon receptor (Homo sapiens) (P35869 whole entry, looked up): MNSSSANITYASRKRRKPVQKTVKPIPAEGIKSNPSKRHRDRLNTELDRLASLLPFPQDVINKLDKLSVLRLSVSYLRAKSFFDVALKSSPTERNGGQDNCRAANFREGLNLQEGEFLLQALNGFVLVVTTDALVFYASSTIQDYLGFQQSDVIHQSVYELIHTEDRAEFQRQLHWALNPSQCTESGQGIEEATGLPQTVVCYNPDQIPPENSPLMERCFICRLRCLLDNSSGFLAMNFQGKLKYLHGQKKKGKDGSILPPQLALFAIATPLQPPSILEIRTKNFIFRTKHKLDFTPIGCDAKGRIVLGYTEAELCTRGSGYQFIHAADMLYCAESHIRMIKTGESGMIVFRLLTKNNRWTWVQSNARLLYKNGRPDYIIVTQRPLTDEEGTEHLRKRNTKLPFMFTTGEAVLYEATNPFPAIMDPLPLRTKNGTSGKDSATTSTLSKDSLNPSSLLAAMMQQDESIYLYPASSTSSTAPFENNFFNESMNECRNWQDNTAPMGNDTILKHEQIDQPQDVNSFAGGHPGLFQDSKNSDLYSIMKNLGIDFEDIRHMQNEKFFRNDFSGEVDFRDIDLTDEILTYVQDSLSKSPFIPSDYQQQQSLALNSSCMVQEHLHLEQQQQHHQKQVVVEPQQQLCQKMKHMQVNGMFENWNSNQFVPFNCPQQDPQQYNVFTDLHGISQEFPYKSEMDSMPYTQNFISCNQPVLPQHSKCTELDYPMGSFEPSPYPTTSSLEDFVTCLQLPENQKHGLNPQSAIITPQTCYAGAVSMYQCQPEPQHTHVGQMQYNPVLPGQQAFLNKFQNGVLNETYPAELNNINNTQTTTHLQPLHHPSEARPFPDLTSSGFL
Method in brief: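 Transient MRTU transfection of HepG2 → 24 h compound exposure → total RNA, oligo(dT) RT → PCR, 6-FAM extension, HpaI cut → CE fluorescence. DMSO = baseline; bidirectional curve fit.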

[3] = ATG_AP_1_CIS: Attagene CIS-FACTORIAL HepG2 Assay for human Activator Protein 1 (AP-1) (AID 2282931); settings: HepG2 Attagene cis-factorial AP-1 reporter mRNA; actives raise or lower the signal
Method in brief: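 Bidirectional concentration-response fitting against DMSO controls. Underlying signal: reporter mRNA from cis-promoter constructs in transiently transfected HepG2, measured after 24 h by RT-PCR and capillary electrophoresis.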

[4] = ATG_AP_2_CIS: Attagene CIS-FACTORIAL HepG2 Assay for human Activator Protein 2 (AP-2) (AID 2282932); settings: HepG2 AP-2 cis-reporter, Attagene transcription factor profiling; AC50: actives raise or lower the signal unless noted; outcome: actives raise or lower the signal unless noted
Method in brief: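 Endogenous transcription factor activity is reported through transfected multiplex reporter constructs in HepG2, after 24 h of compound exposure. Transcripts were quantified by RT-PCR and capillary electrophoresis of fluorescent fragments. Bidirectional fit against DMSO.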

[5] = ATG_BRE_CIS: Attagene CIS-FACTORIAL HepG2 Assay for human Bone Morphogenetic Protein (BMP) Response Element (BRE) (AID 2282933); settings: HepG2 BMP response element reporter, Attagene transcription factor profiling; actives raise or lower the signal
Method in brief: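 Multiplexed cis-reporter assay, HepG2, 24 h exposure. mRNA from reporter units quantified via RT-PCR/CE; DMSO baseline; bidirectional curve fit.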

[6] = biological target: Retinoic acid receptor alpha (Homo sapiens) (UniProt P10276); experiment: ATG_DR5_RAR_CIS: Attagene CIS-FACTORIAL HepG2 Assay for human Retinoic Acid Receptor Alpha (RARE), DR5 submotif (AID 2282934); settings: HepG2 Attagene cis-factorial RARE DR5 reporter, mRNA; actives raise or lower the signal;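 as to AC50: reporter responds to endogenous RAR alpha beta and gamma in HepG2 not RARA alone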
Sequence of Retinoic acid receptor alpha (Homo sapiens) (P10276 whole entry, looked up): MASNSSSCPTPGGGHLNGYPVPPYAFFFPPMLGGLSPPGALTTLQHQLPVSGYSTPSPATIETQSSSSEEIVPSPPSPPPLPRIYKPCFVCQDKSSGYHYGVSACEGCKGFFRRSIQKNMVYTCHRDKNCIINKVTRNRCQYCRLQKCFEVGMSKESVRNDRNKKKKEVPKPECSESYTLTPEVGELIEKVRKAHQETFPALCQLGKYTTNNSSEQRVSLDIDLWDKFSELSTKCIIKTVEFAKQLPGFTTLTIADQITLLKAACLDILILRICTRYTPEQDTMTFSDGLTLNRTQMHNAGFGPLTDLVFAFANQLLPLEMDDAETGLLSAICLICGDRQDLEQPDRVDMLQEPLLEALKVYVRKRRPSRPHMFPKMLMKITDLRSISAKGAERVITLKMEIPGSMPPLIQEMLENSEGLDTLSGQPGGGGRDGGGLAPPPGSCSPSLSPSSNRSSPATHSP
Method in brief: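 Transient MRTU transfection of HepG2; 24 h compound treatment; TriZol RNA, oligo(dT) RT, PCR, FAM labelling, capillary electrophoresis. Bidirectional fit vs DMSO. Endogenous TF activity at DR5 RARE.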

[7] = biological target: Transcription factor E2F1 (Homo sapiens) (UniProt Q01094); experiment: ATG_E2F_CIS: Attagene CIS-FACTORIAL HepG2 Assay for human E2F Transcription Factor 1 (AID 2282935); settings: HepG2 Attagene cis-reporter, E2F reporter RNA transcripts; actives raise or lower the signal
Sequence of Transcription factor E2F1 (Homo sapiens) (Q01094 whole entry, looked up): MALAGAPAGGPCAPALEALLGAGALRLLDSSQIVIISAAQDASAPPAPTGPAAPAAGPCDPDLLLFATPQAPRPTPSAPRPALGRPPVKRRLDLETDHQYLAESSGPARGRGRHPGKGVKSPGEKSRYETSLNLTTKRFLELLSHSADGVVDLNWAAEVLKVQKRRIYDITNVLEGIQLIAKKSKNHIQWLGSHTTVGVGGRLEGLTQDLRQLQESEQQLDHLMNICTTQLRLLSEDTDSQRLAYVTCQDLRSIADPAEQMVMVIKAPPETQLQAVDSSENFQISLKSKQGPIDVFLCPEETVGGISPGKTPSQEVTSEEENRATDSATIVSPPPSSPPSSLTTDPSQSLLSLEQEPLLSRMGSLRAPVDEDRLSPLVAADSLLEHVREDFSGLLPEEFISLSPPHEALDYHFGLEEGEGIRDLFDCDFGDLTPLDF
Method in brief: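 Gain or loss of reporter transcript, fitted against DMSO, reflects E2F1-driven transcription. Transiently transfected HepG2 dosed 24 h before RNA isolation. Quantified by fluorescent RT-PCR products separated by capillary electrophoresis.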

[8] = ATG_E_Box_CIS: Attagene CIS-FACTORIAL HepG2 Assay for human Enhancer Box (E-box) (AID 2282936); settings: HepG2 E-box cis-reporter transcription, actives raise or lower the signal
Method in brief: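 E-box-driven reporter transcripts measured in transiently transfected HepG2 after 24 h exposure: RNA reverse-transcribed, PCR-amplified, fluorescently labelled, digested and resolved by capillary electrophoresis. Gain or loss relative to DMSO.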

[9] = ATG_M_61_CIS: Attagene CIS-FACTORIAL HepG2 Assay for M61 Transcription Factor (Internal Marker) (AID 2282937); settings: HepG2 Attagene CIS-FACTORIAL M61 internal marker reporter; actives raise or lower the signal
Method in brief: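 Fluorescence from labelled cDNA fragments, separated by capillary electrophoresis, quantifies reporter induction. HepG2 cells bearing transiently transfected cis-promoter MRTUs were incubated with test chemical for 24 h; DMSO defined baseline for gain/loss fitting.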

[10] = ATG_EGR_CIS: Attagene CIS-FACTORIAL HepG2 Assay for human Early Growth Response 1 (EGR1) (AID 2282938); settings: HepG2 Attagene CIS-FACTORIAL EGR reporter mRNA; actives raise or lower the signal
Method in brief: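 Cell-based multiplex transcription assay: HepG2 carrying transfected cis-element reporter units, 24 h chemical treatment. Fluorescence from capillary electrophoresis of RT-PCR products gives mRNA levels; fitting is bidirectional relative to DMSO.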

[11] = ATG_M_19_CIS: Attagene CIS-FACTORIAL HepG2 Assay for M19 Transcription Factor (Internal Marker) (AID 2282939); settings: HepG2 Attagene CIS-FACTORIAL M19 internal marker reporter; actives raise or lower the signal
Method in brief: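 Signals come from fluorescence of labelled reporter-specific PCR fragments resolved by capillary electrophoresis, following 24 h treatment of HepG2 cells transfected with cis-promoter reporter units; activity was fitted in both directions relative to DMSO.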

[12] = ATG_ERE_CIS: Attagene CIS-FACTORIAL HepG2 Assay for Estrogen Response Element (ERE) (AID 2282940); settings: HepG2 ERE cis-reporter, Attagene RNA transcript; actives raise or lower the signal
Method in brief: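 Fluorescence of capillary-separated, FAM-labelled reporter cDNA fragments indicates reporter mRNA levels in HepG2 cells exposed to chemicals for 24 h. Transient transfection with cis-regulated units; data fitted in both directions against DMSO.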

[13] = ATG_Ets_CIS: Attagene CIS-FACTORIAL HepG2 Assay for human Erythroblast Transformation Specific (ETS) (AID 2282941); settings: HepG2 ETS cis-reporter transcription; AC50: actives raise or lower the signal unless noted; outcome: actives raise or lower the signal unless noted
Method in brief: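 Bidirectional fit versus DMSO of reporter mRNA signal, detected by RT-PCR and capillary electrophoresis in HepG2 cells transiently transfected with cis-element reporters and dosed 24 h.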

[14] = biological target: Hepatocyte nuclear factor 3-beta (Homo sapiens) (UniProt Q9Y261); experiment: ATG_FoxA2_CIS: Attagene CIS-FACTORIAL HepG2 Assay for human Forkhead box A2 (FOXA2) (AID 2282942); settings: HepG2 cis-reporter transcription factor activity, 24 h; actives raise or lower the signal
Sequence of Hepatocyte nuclear factor 3-beta (Homo sapiens) (Q9Y261 whole entry, looked up): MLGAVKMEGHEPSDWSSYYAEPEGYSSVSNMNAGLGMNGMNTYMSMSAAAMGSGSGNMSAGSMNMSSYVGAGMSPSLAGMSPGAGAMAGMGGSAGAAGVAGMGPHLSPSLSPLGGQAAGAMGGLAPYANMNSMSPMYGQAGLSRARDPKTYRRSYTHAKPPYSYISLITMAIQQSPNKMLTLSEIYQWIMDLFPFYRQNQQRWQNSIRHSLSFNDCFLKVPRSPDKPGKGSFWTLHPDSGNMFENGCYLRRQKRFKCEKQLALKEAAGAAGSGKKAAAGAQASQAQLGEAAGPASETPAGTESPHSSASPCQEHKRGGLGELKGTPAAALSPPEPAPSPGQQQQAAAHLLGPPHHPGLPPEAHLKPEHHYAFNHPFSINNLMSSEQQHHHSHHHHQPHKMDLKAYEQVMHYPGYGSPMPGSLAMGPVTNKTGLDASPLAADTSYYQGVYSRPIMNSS
Method in brief: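 In transiently transfected human HepG2 cells, promoter-driven reporter mRNA levels after 24 h chemical exposure are determined via RT-PCR with capillary electrophoresis. DMSO serves as baseline for bidirectional fitting.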

[15] = ATG_FoxO_CIS: Attagene CIS-FACTORIAL HepG2 Assay for human Forkhead box O (FoxO) (AID 2282943); settings: HepG2 Attagene cis-reporter, FoxO element, mRNA; actives raise or lower the signal
Method in brief: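 HepG2, transient MRTU transfection (cis element, endogenous TFs). Dose 24 h. TriZol RNA → oligo(dT) RT → PCR → 6-FAM primer extension → HpaI cut → CE. Gain/loss vs DMSO.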

[16] = ATG_GATA_CIS: Attagene CIS-FACTORIAL HepG2 Assay for human GATA Binding Protein (AID 2282944); settings: HepG2 GATA cis-element reporter, Attagene multiplex mRNA; actives raise or lower the signal
Method in brief: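 After transfecting HepG2 cells with multiple cis-regulated reporter units, chemicals are dosed for 24 h; isolated RNA undergoes RT-PCR and fluorescent labeling before capillary electrophoresis, with activity expressed against DMSO.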

[17] = ATG_GLI_CIS: Attagene CIS-FACTORIAL HepG2 Assay for human Zinc Finger Protein GLI1 (AID 2282945); settings: HepG2, Attagene cis-factorial reporter mRNA, GLI element; actives raise or lower the signal
Method in brief: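 Bidirectional curve fits relative to DMSO, using reporter mRNA levels from RT-PCR plus capillary electrophoresis. Cells were HepG2 transiently carrying cis-regulated reporter constructs, harvested 24 h after dosing.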

[18] = biological target: Bile acid receptor (Homo sapiens) (UniProt Q96RI1); experiment: ATG_IR1_CIS: Attagene CIS-FACTORIAL HepG2 Assay for human Nuclear Receptor Subfamily 1 Group H Member 4 (NR1H4), IR1 submotif (AID 2282946); settings: IR1 reporter transcription, actives raise or lower the signal
Sequence of Bile acid receptor (Homo sapiens) (Q96RI1 whole entry, looked up): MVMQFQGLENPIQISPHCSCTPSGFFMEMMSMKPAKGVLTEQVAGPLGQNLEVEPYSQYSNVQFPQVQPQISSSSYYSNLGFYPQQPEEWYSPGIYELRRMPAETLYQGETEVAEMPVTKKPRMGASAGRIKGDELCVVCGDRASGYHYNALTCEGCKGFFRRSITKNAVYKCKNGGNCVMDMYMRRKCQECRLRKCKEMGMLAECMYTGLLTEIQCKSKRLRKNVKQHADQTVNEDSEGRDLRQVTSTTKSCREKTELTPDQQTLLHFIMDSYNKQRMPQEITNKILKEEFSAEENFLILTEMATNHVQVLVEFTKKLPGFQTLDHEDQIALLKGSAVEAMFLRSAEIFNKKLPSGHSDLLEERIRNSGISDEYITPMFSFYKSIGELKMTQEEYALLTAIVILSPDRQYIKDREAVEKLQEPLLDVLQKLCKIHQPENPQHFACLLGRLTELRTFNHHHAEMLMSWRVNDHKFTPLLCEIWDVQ
Method in brief: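 HepG2 cells transiently transfected with multiplexed cis-element reporter units read endogenous transcription factor activity. After 24 h compound exposure, reporter mRNA was quantified by RT-PCR, fluorescent labelling, HpaI digestion and capillary electrophoresis; bidirectional fitting versus DMSO baseline.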

[19] = ATG_GRE_CIS: Attagene CIS-FACTORIAL HepG2 Assay for human Glucocorticoid Response Elements (GRE) (AID 2282947); settings: HepG2 GRE cis-reporter, Attagene multiplex mRNA; AC50: actives raise or lower the signal unless noted; outcome: actives raise or lower the signal unless noted
Method in brief: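 Reporter transcripts read by RT-PCR with capillary electrophoresis fluorescence after a 24 h chemical exposure of HepG2 cells transiently transfected with multiple cis-element reporter units. Gain or loss fitted against DMSO.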

[20] = ATG_ISRE_CIS: Attagene CIS-FACTORIAL HepG2 Assay for human Interferon Regulatory Factor 1 (IRF1) binding to an Interferon-Stimulated Response Element (ISRE) (AID 2282948); settings: HepG2 ISRE cis-reporter (Attagene), mRNA transcription readout; actives raise or lower the signal
Method in brief: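 Uses HepG2 liver cells transfected with cis-regulated reporters and measures mRNA 24 h post-dosing through RT-PCR, primer-extension labelling and capillary electrophoresis, with DMSO as negative control.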

Measured: AC50

CCCCCCCCCCCCCCCCCC[N+](C)(C)Cc1ccccc1
active: [1] 12.8 µM | [2] 12.3 µM | [4] 88.1 µM | [5] 4.38 µM | [7] 12.8 µM | [8] 18.4 µM | [19] 79.2 µM
not listed: [20]
inactive: all other assays above

Cc1cc(C(C)(C)C)c(O)c(C(C)(C)C)c1
inactive: [1] | [2] | [4] | [5] | [7] | [8] | [9] | [11] | [14] | [15] | [17] | [18] | [19]
active: [1] 33.4 µM | [3] 50.7 µM and 80.6 µM | [8] 56.6 µM | [11] 97.1 µM | [17] 97.4 µM | [18] 60 µM

FC(F)(F)C(F)(F)C(F)(F)Br
inactive: all assays above

CC1CCC(CO)CC1 (stereo not drawn)
active: [12] 20 µM and 27.1 µM
not listed: [18] | [20]
inactive: all other assays above

C[C@]12CC[C@@H]3c4ccc(O)cc4CC[C@H]3[C@@H]1CC[C@@H]2OC(=O)CCC1CCCC1
active: [1] 14.8 µM | [2] 126 µM | [5] 58.2 µM | [8] 73.3 µM | [12] 82.3 nM | [15] 177 µM | [17] 100 µM
not listed: [20]
inactive: all other assays above

FC(F)(F)C1(F)C(F)(F)C(F)(F)C(F)(F)C1(F)F
inactive: all assays above

CCCCCCCCCCCC(=O)O
active: [1] 167 µM | [6] 100 µM | [20] 146 µM
inactive: [1] | [2] | [5] | [6] | [7] | [8] | [9] | [10] | [11] | [13] | [14] | [15] | [16] | [17] | [20]
